Screens from PubChem.
SW480 rerep: DNA re-replication induction in SW480 cells; SW480 DNA re-replication, Hoechst DNA content imaging, 48 h; Potency, µM (doses to about 46.1 µM), inactives show top-dose re-replication activation, actives largely listed as activators; actives 1.8% (n = 340,000); further: potency means the concentration at half of the fitted maximal effect; % of control where 0% means no effect; nearly all actives have a fitted effect of over 55% in size
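First, 250 cells per well were seeded. Next, compound or vehicle (23 nL) was pinned in, plates sat 48 hr at 37 C. Finally Hoechst was added for 40 min before fluorescence scanning.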
Giardia kill: kills Giardia lamblia; actives 0.15% (n = 340,000); activity change, % at 7.66 µM, hits read low; AID 540267; Giardia lamblia trophozoite viability; in the data active means activity change below about -80%; inconclusive means between about -30% and that limit;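 further: parasites exposed to compound for two days anaerobically before the ATP read; on the % scale 0 is the no-effect control and ±100 the full control effect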
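Trophozoite viability was measured as ATP-dependent luminescence, read 15-30 min after reagent addition. Before that, parasites at 100 cells/well were exposed to compounds for 48 h, anaerobically, at 37 deg C.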
BCR signal inh: blocks chronic active B-cell receptor signaling; ABC-DLBCL IkBa-CBG/CBR reporter, luminescence ratio, 4 h; Potency, µM (titrated, usually from 46.1 µM), inactives show at the highest dose activity change, negative = inhibition, actives largely listed as inhibitors; actives 0.05% (n = 340,000); active means well fitted inhibition curve with a large enough effect in the signal ratio, with a control signal flat, not every such curve was filed as active; inconclusive means small, poorly fitted or top-dose-only effect, or effect the other way, or a change in a side signal; the % refers to the signal ratio;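 further: potency means the concentration at half of the fitted maximal effect; plate controls were basal doxycycline-induced cells for no effect and cells given 10 µM MG132 for full effect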
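Cell line TMD8 (human ABC DLBCL), stably expressing tet-inducible CBG68-IkBa fusion and CBR; IMDM/0.5% FBS; cpd up to 46 uM; dox induction, 4 h, 37C/5% CO2; dual luminescence; green/red ratio; MG132 control.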
MCF10A rerep: inducers of DNA re-replication in MCF 10A breast cells. MCF 10A DNA re-replication, Hoechst nuclear intensity, 48 h. Potency, µM (top dose mostly 46.1 µM), for inactives: at the top dose activity, positive = re-replication, usual class: activators. actives 2.9% (n = 350,000). AID 624296; further: potency means the concentration at half of the fitted maximal effect; % of control where 0% means no effect; nearly all actives have a fitted effect of over 50% in size
RORg inh: inhibitors of mouse ROR gamma transcriptional activity; actives 5.4% (n = 310,000); Potency, µM (doses to about 53.6 µM), inactives show top-dose activity change, negative = inhibition, actives largely listed as inhibitors; P51450; AID 2551; Drosophila S2 Gal4-RORgamma UAS-luciferase reporter, 20 h; further: potency means the concentration at half of the fitted maximal effect; on the % scale 0 is the no-effect control and ±100 the full control effect; nearly all actives have a fitted effect of over 60% in size
Target sequence (P51450 whole entry, looked up, the tested form may be a part): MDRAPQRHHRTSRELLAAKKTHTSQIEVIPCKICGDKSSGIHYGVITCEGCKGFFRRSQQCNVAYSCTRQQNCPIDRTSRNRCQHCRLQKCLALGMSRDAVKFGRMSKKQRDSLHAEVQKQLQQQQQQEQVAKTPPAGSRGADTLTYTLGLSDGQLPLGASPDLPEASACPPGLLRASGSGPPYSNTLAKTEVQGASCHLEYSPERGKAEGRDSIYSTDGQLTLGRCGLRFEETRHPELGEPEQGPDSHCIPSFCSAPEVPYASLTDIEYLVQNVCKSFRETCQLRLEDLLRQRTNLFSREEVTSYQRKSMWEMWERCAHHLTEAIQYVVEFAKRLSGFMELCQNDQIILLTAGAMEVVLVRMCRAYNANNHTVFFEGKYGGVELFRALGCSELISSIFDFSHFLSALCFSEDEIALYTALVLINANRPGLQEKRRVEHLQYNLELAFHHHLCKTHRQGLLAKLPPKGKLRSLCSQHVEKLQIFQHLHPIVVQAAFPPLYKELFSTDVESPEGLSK
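Schneider cells (Drosophila), stable Gal4 DBD–ROR gamma + UAS-luc; 1 hr cmpd preincubation; Cu2+ induction 700 uM final; 20 hr ambient; luminescence.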
VP16 counter: counter-screen for ROR gamma inhibitors: Gal4-VP16 reporter | Potency, µM (top dose mostly 53.6 µM), for the others: at the top dose activity, negative = inhibition, most hits filed as inhibitors | actives 3.5% (n = 310,000) | Drosophila S2 Gal4-VP16 UAS-luciferase, luminescence, 20 h;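 further: Gal4-VP16 expression switched on by copper sulfate through the metallothionein promoter; potency means the concentration at half of the fitted maximal effect; on the % scale 0 is the no-effect control and ±100 the full control effect; nearly all actives have a fitted effect of over 50% in size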
* hit, by the source's call; [ ] = another dose, or the depositor's remark. Hits are enriched below; roughly 8.3% of the tested compounds scored in any of these assays. Unless noted, the call rests on the fitted dose curve; in most records, active means well fitted curve in the direction sought with a large enough effect; inconclusive means small, poorly fitted or top-dose-only effect, or another doubt; inactive means no such curve, though single readings can be large; an effect the other way counts as inactive or inconclusive.

For Cc1ccc(C)c(S(=O)(=O)NCCC(=O)N2CCCC(C(N)=O)C2)c1 (centres undefined) the results were SW480 rerep 12%, Giardia kill 28, BCR signal inh 3% and MCF10A rerep 6%.
Screening COc1ccc(Br)cc1CNc1ccc(O)cc1 returned SW480 rerep inconclusive, Giardia kill -1, BCR signal inh -1%, MCF10A rerep inconclusive, RORg inh 8.9µM* and VP16 counter inconclusive.
O=C1CN(C(=O)CSc2nc3cc(Cl)ccc3c(=O)n2Cc2ccccc2)c2ccccc2N1 was read as SW480 rerep 0%, Giardia kill -4, BCR signal inh inconclusive, MCF10A rerep 5%, RORg inh inconclusive and VP16 counter 13µM*.
CC(C)(C)c1nnc(NC(=O)c2cccs2)s1 was read as SW480 rerep 2%, Giardia kill -4, BCR signal inh 5%, MCF10A rerep 2%, RORg inh 18µM* and VP16 counter inconclusive.
S=c1nc(SCc2ccccc2)[nH]c2ccccc12 was read as SW480 rerep -76%, Giardia kill -7, BCR signal inh 11%, MCF10A rerep 30%, RORg inh 1.4µM* and VP16 counter 10µM*.
CCOCCn1c(CN2CCN(C(=O)c3ccco3)CC2)nc2c1c(=O)n(C)c(=O)n2C was read as SW480 rerep -2%, Giardia kill 5, BCR signal inh 7%, MCF10A rerep -2%, RORg inh -9% and VP16 counter 1%.
Screening CCc1c(C)c(C#N)c2nc3ccccc3n2c1NC returned SW480 rerep -2%, Giardia kill -7, BCR signal inh inconclusive, MCF10A rerep 0%, RORg inh 13% and VP16 counter 2%.
Screening Cc1cccc(S(=O)(=O)Nc2ccc(-c3nc4ccc(C)cc4s3)cc2)c1 returned SW480 rerep inconclusive, Giardia kill 22, BCR signal inh 10%, MCF10A rerep 18µM*, RORg inh 5.6µM* and VP16 counter -25%.
Screening O=C(Nc1nc2ccccc2n1CCN1CCCCC1)C1CCCCC1 returned SW480 rerep -4%, Giardia kill -7, BCR signal inh 2%, MCF10A rerep 8%, RORg inh 2µM* and VP16 counter 7.1µM*.
COC(=O)c1sc(-c2ccc(C(C)(C)C)cc2)cc1NC(=O)COCC(=O)O was read as SW480 rerep -4%, Giardia kill inconclusive, BCR signal inh inconclusive, MCF10A rerep 21µM*, RORg inh inconclusive and VP16 counter -15%.
Screening COc1ccc(C(=O)CC(=O)C(=O)Nc2ccccc2OC)cc1 returned SW480 rerep -4%, Giardia kill 10, BCR signal inh -4%, MCF10A rerep 21%, RORg inh 5.6µM* and VP16 counter 4.5µM*.
For Cc1ccc(C)c(NC(=O)c2ccc3ccccc3n2)c1 the results were SW480 rerep 6%, Giardia kill -9, BCR signal inh -3%, MCF10A rerep 6%, RORg inh 7% and VP16 counter 2%.
Screening N#Cc1cccc(-c2cncnc2NCc2ccccc2)c1 returned RORg inh 22% and VP16 counter -4%.
For O=C(NNC1=Nc2cccc3cccc1c23)c1ccccc1Br the results were SW480 rerep 81%, Giardia kill -16, BCR signal inh -7%, MCF10A rerep inconclusive, RORg inh 0.71µM* and VP16 counter 1.1µM*.
COc1ccc(C(=O)NC(=S)N2CC(C)OC(C)C2)cc1 (centres undefined) was read as SW480 rerep -2%, Giardia kill -3, BCR signal inh -3%, MCF10A rerep -1%, RORg inh 5.6µM* and VP16 counter 6.3µM*.
Screening COC(=O)c1ccc(C(=O)OC)c(-n2c(=O)c3ccccc3c3ccccc3c2=O)c1 returned SW480 rerep 4%, Giardia kill 11, BCR signal inh inconclusive, MCF10A rerep inconclusive, RORg inh 10µM* and VP16 counter inconclusive.
`CCc1noc(C)c1C(=O)NNC(=O)COc1ccc(C)c(C)c1` gave SW480 rerep -16%, Giardia kill 5, BCR signal inh -6% and MCF10A rerep 6%.
`Cc1cc(Oc2ncccc2[N+](=O)[O-])c2cc(Cl)ccc2n1` gave SW480 rerep 16%, Giardia kill -26, BCR signal inh inconclusive, MCF10A rerep 5%, RORg inh -4% and VP16 counter -1%.
N#C/C(=C/c1ccc([N+](=O)[O-])cc1)C(N)=O was read as SW480 rerep 0%, Giardia kill -4, BCR signal inh 1%, MCF10A rerep 1%, RORg inh 25% and VP16 counter 6%.
Screening COc1ccc(-c2nc(CN3CCC(C(=O)N4CCOCC4)CC3)c(C)o2)cc1OC returned SW480 rerep 0%, Giardia kill 5, BCR signal inh 1%, MCF10A rerep 1%, RORg inh -2% and VP16 counter -2%.
O=C(/C=C/c1ccccc1)NCCSCc1ccccc1 was read as SW480 rerep -693%, Giardia kill -16, BCR signal inh 1%, MCF10A rerep 7%, RORg inh inconclusive and VP16 counter 13µM*.
C[C@H](NC(=O)c1nc[nH]c1C(=O)N[C@@H](C)c1ccccc1)c1ccccc1 was read as SW480 rerep 1%, Giardia kill 5, BCR signal inh 9% and MCF10A rerep inconclusive.
Screening O=C1CCN(Cc2ccccc2)CCN1CCOc1ccccc1 returned SW480 rerep -1%, Giardia kill 23, BCR signal inh 1%, MCF10A rerep -13%, RORg inh inconclusive and VP16 counter -3%.
Screening CCOc1ccc(C(=O)Nc2cnn(Cc3ccc(Cl)c(Cl)c3)c2)cc1 returned SW480 rerep 3%, Giardia kill -15, BCR signal inh 11%, MCF10A rerep 0.65µM*, RORg inh 35% and VP16 counter -5%.
O=C(N/N=C/c1ccccc1OC(=O)c1ccc2c(c1)OCO2)c1ccccc1 was read as SW480 rerep inconclusive, Giardia kill -2, BCR signal inh inconclusive, MCF10A rerep 21µM*, RORg inh 11µM* and VP16 counter inconclusive.
`COc1cccc(C2=NN(C(=O)c3cccs3)C(O)(C(F)(F)F)C2)c1` (centres undefined) gave SW480 rerep 21%, Giardia kill -14, BCR signal inh -21%, MCF10A rerep inconclusive, RORg inh 27% and VP16 counter 3%[10 µM].
